Measurements as given in PubChem BioAssay AID1347426 (Functional Genomics Laboratory (NCATS/FGL), 2020).
About 1,400 (4.5%) of roughly 31,000 sequences were called active. This is one part of a sample in which actives are shown more often than they occur.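 The calls were made as follows: active = median seed-adjusted z-score above 1 or below -1; inactive = the rest.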

assay: Novel Modifiers of Survival Motor Neuron (SMN) Protein: Gene Identification via Genome-wide siRNA Screen; conditions: HEK293T SMN2-luciferase reporter, siRNA knockdown, 72 h; actives lie on both sides;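 also: luminescence tracks full-length SMN protein made from the SMN2 reporter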
Method in brief: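 Luciferase signal, proportional to full-length SMN made from an SMN2 cDNA reporter in stable HEK293T cells, was read 72 h after siRNA reverse transfection. Values were expressed as MAD scores after non-targeting-control normalization and log10 conversion; seed analysis flagged off-targets.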

Row | Sequence | median seed-adjusted z-score
1 | GGAUGAUCGUGACAAGUUUTT against ATP1B3 | -0.225 (inactive)
2 | GGAGGGAUAUGUUCCACGUTT against TP53BP2 | 0.157 (inactive)
3 | CACCUACUGUAGAGGUGAATT against GPRC6A | 0 (inactive)
4 | GGAGUUAUCUGGUGACAAUTT against UROS | -0.248 (inactive)
5 | GCUGUAAACAGUCAUCAGATT against ZNF180 | 0 (inactive)
6 | AGAUCGUGGUGCAUCCAUATT against ELA1 | 0.687 (inactive)
7 | GGAUCAGUUUGACAGUUUUTT against RNPEP | -0.236 (inactive)
8 | GAAACCUGCUGAUCUACGATT against CREB3L2 | -0.192 (inactive)
9 | GUCACUUCAUGGGCAAGAATT against NMB | 0.746 (inactive)
10 | AGAACAACCUGGACUAUAUTT against PPP5C | 0.473 (inactive)
11 | GCCGAGGAACAAUCUCUCATT against RASGRP4 | 0.162 (inactive)
12 | CCAUCAUCGACACACCCAATT against PRSS27 | 1.03 (active)
13 | GCCUUACCUGGAGAACUGATT against VPS26A | -1.55 (active)
14 | GCAUUGUCGUUGCAAUCGATT against CLCA1 | 0.015 (inactive)
15 | CAUUGUCUAUCAUCGCAAATT against NEB | 0.0485 (inactive)
16 | GCUUUUGCAUGGAUGUGCATT against ELTD1 | 0.387 (inactive)
17 | GGUCACCACUUGCAAGCUATT against ANG | -0.481 (inactive)
18 | GAACUGCACGUGUACAACATT against HCFC1 | 1.47 (active)
19 | GGUUACAAGCGGUUUGGUATT against COLEC12 | -1.04 (active)
20 | GCAACUUCAUUUCUCAUCUTT against CA6 | 0.349 (inactive)
21 | GCUACGGCGUGGACAAGAATT against RELB | 1.16 (active)
22 | CCUUUACUUUCUAUAGAAATT against ZNF573 | -0.169 (inactive)
23 | GGAUCAUGCUAAAAGGAGATT against SNRPE | -2.77 (active)

Row | Sequence | median seed-adjusted z-score
24 | CGCGUUCUUCGAUAUGGUATT against PCDHGB6 | 0.34 (inactive)
25 | GAACAACCCUAACCCAAGATT against ITGAM | -1.56 (active)
26 | GCAGAAUAACCUCCAGUAUTT against SLC35A2 | 1.06 (active)
27 | CUCCUAUAAGAAAUCAAUATT against FLVCR1 | 0.197 (inactive)
28 | GCUACAACUGGAUAAGGAATT against FTSJ1 | 0.0774 (inactive)
29 | GAUGACUACUUAGCUCUAATT against FLJ90650 | 0.427 (inactive)
30 | GGUACUCCAGAGUAUAACATT against CMYA5 | -0.858 (inactive)
31 | GUGCAUGCAGGAGAAGUCATT against GATA2 | 0.623 (inactive)
32 | CUCUGAGUAUGUGACCGAATT against XPNPEP1 | -1.5 (active)
33 | CAGGUUAUCGUGUGAAGGATT against TNFRSF14 | 0 (inactive)
34 | CGCUAAAGCUGCACACUGATT against TRAF3 | 0.731 (inactive)
35 | GCAUUUCCCAAGACGUGGATT against ZFYVE28 | 0.0678 (inactive)
36 | CAUCACCUAUUGGAUCCAATT against MMP9 | -1.15 (active)
37 | GGAUUAUCUCCUCAUUACATT against MCF2L2 | -0.465 (inactive)
38 | GCAUGUAAGAAUCCACAAUTT against ZNF187 | 0.419 (inactive)
39 | AAACAAUUCCAGUCCAGUUTT against IL8RA | 0.316 (inactive)
40 | GGGCUGUUGUAAUAGUGGATT against SFPQ | -1.15 (active)
41 | AGGAGGUUACGGCACAAAATT against STK11 | 0.348 (inactive)
42 | AGUGCAAAAACGUGCUGAATT against AURKAIP1 | 0.067 (inactive)
43 | GAUUUUAGCACUACAACAATT against ZNF664 | 1.08 (active)
44 | GGAUGUUCACAACCGAAUUTT against CTNNB1 | 0.0802 (inactive)
45 | AGGUUUCAGUGGUUUGGAUTT against COL1A1 | 0 (inactive)
46 | CUGCCGAACUUUUAAACAATT against MCHR2 | -0.658 (inactive)

Row | Sequence | median seed-adjusted z-score
47 | GGAAGAGUCAUACAUCAAUTT against DDX55 | 0.507 (inactive)
48 | GGGCAUGGGUUUUAAUCGATT against PYGO1 | -1.23 (active)
49 | AAUUCGAGCUGGUGCCAUCTT against MYCL1 | 0.0658 (inactive)
50 | GGUUGUCAUUAACAACAGUTT against DLST | 1.16 (active)
51 | GAGUGAGGACGGAAGAUCATT against APH1A | 0.741 (inactive)
52 | GCACGACGACAAUAUCAUUTT against PEX3 | 0.142 (inactive)
53 | ACUUCAACGUGACCACAGATT against PNPLA6 | 0.309 (inactive)
54 | GGCCUAGUGUAAUCUCCCATT against ZNF774 | -0.0834 (inactive)
55 | GGACAAAGACUGGUACGUUTT against HTT | -0.234 (inactive)
56 | GAGUGACUGUAGAGCCUCATT against GCS1 | 0.819 (inactive)
57 | CUUCCAUGCCUUUGACCUATT against CDCP2 | 0.0708 (inactive)
58 | CCUUCAUCCGUAUCAUGGATT against POLD1 | -0.715 (inactive)
59 | CAUAUAUGAUUGCAUCAAATT against ACTL6A | 1.11 (active)
60 | CCCAGAGCUUCAAAGUGUATT against HSD17B1 | -0.569 (inactive)
61 | GUGUCGUACUCACAUCCAUTT against PTCH2 | -0.191 (inactive)
62 | CAGGAUCUGUUCAACCAAATT against VWA2 | 0.584 (inactive)
63 | CCAAAGCUCUCAUCGGAGATT against GNS | 0 (inactive)
64 | GGUUCAUACAGACUCUUAUTT against PJA2 | 0 (inactive)
65 | GAGCUGAACUUGUCAUUCUTT against RANGAP1 | -0.0379 (inactive)
66 | CACUUGAUCUCUUAACCAUTT against 10-Sep | 0.571 (inactive)
67 | CCAGGUCCAUGGAAAGAAATT against NEIL2 | -0.256 (inactive)
68 | CACUGAUUUUGGAUGCUCUTT against HES1 | -0.262 (inactive)
69 | GAAUAUGGGUUGGCCUAUATT against ZNF655 | -0.156 (inactive)
